Measurements published in ChEMBL document CHEMBL4513141, “CO-ADD screening of NIH (USA) - Clinical Collection” (2021).
Entries with a potency or affinity are not part of this list.

Experiments:
Staphylococcus aureus = settings: Concentration 20 uM; ASSAY_TEST Inhibition of Bacterial Growth; detection method Absorption (OD600); MEDIA CAMHB; plate type 384well; NBS; CORNING #3640; time 18 hr
Escherichia coli = settings: Concentration 20 uM; ASSAY_TEST Inhibition of Bacterial Growth; detection method Absorption (OD600); MEDIA CAMHB; plate type 384well; NBS; CORNING #3640; time 18 hr

SMILES	Inhibition (Staphylococcus aureus)	Inhibition (Escherichia coli)
CN1C(=O)COc2c(C(=O)NC3CN4CCC3CC4)cc(Cl)cc21.Cl (stereo not given)	14.32%	3.95%
Cl.O.Oc1ccc2c3c1O[C@H]1c4[nH]c5ccccc5c4C[C@@]4(O)C(C2)N(CC2CC2)CC[C@]314	-20.11%	6.59%
CC(C)[C@]12O[C@H]1[C@@H]1O[C@]13[C@]1(O[C@H]1C[C@H]1C4=C(CC[C@@]13C)C(=O)OC4)[C@@H]2O [TRIPTOLIDE]	14.16%	-9.75%
COc1ccc(C(CN(C)C)C2(O)CCCCC2)cc1.Cl (stereo not given) [VENLAFAXINE HYDROCHLORIDE]	5.17%	7.16%
Cc1ccnc2c1NC(=O)c1cccnc1N2C1CC1 [NEVIRAPINE]	12.92%	-0.52%
CCCC(C)(COC(N)=O)COC(=O)NC(C)C (stereo not given) [CARISOPRODOL]	-20.34%	4.18%
CN1[C@@H]2CC[C@H]1CC(OC(=O)C(CO)c1ccccc1)C2 (stereo not given in full)	1.53%	-5.78%
CS(=O)(=O)Nc1ccc(Cc2noc(-c3ccc4[nH]cc(CCN)c4c3)n2)cc1.O.O	12.02%	7.87%
C#CCN(C)[C@H](C)Cc1ccccc1.Cl [SELEGILINE HYDROCHLORIDE]	-22.3%	3.38%
Cc1c(O)c(=O)ccn1C [DEFERIPRONE]	9.56%	-6.38%
COC(=O)C1=C(C)NC(C)=C(C(=O)OC)C1c1ccccc1[N+](=O)[O-] [NIFEDIPINE]	16.67%	3.8%
Cl.NCCc1ccc(O)c(O)c1 [DOPAMINE HYDROCHLORIDE]	8.23%	-5.62%
c1ccc(Cn2ccnc2)cc1	13.36%	-1.92%
CC(C)NCC(O)COc1cccc2[nH]ccc12 (stereo not given) [PINDOLOL]	7.44%	5.35%
COCCCOc1ccnc(C[S+]([O-])c2nc3ccccc3[nH]2)c1C (stereo not given) [RABEPRAZOLE]	10.37%	7.16%
CC(C)(C)NCC(O)c1cc(O)cc(O)c1.O=S(=O)(O)O (stereo not given)	5.47%	5.21%
C#C[C@]1(O)CC[C@H]2[C@@H]3CCC4=CC(=O)CC[C@@H]4[C@H]3CC[C@@]21C [NORETHINDRONE]	-0.74%	4.04%
CN(C)CCOc1ccc(/C(=C(/CCCl)c2ccccc2)c2ccccc2)cc1.O=C(O)CC(O)(CC(=O)O)C(=O)O [TOREMIFENE CITRATE]	24.11%	-1.37%
CC1CCC[C@H](O)CCCCCc2cc(O)cc(O)c2C(=O)O1 (stereo not given in full)	10.2%	1.45%
CN1C(=O)CN=C(c2ccccc2)c2cc([N+](=O)[O-])ccc21 [NIMETAZEPAM]	10.78%	1.04%

SMILES	Inhibition (Staphylococcus aureus)	Inhibition (Escherichia coli)
CC[C@@H](C(N)=O)N1CCCC1=O	18.53%	0.96%
CN1CCC[C@H]1c1cccnc1 [NICOTINE]	-15.48%	6.98%
Cl.O.Oc1cc2c(cc1O)[C@H]1c3ccccc3CN[C@@H]1CC2	11.17%	6.66%
CC(C(=O)O)c1ccc(-c2ccccc2)c(F)c1 (stereo not given) [FLURBIPROFEN]	10.54%	-5.67%
CC(=O)OCC[N+](C)(C)C.[Cl-] [ACETYLCHOLINE CHLORIDE]	11.31%	4.11%
C[N+]1(CCC(C(N)=O)(c2ccccc2)c2ccccc2)CCCCC1.[Br-] [FENPIVERINIUM BROMIDE]	4.81%	-0.64%
C[C@]12CC[C@H]3[C@@H](CCC4=CC(=O)CC[C@@H]43)[C@@H]1CC[C@@H]2O [NANDROLONE]	-0.13%	1.44%
NS(=O)(=O)c1cc(C2(O)NC(=O)c3ccccc32)ccc1Cl (stereo not given) [CHLORTHALIDONE]	15.62%	-0.28%
CN1[C@@H](CC(=O)c2ccccc2)CCC[C@H]1C[C@H](O)c1ccccc1.Cl [LOBELINE HYDROCHLORIDE]	13.97%	-0.94%
c1ccc2c3c([nH]c2c1)CNCC3 [TRYPTOLINE]	7.42%	3.55%
CCCCCNC(=N)N/N=C/c1c[nH]c2ccc(OC)cc12.O=C(O)/C=C\C(=O)O [TEGASEROD MALEATE]	22.85%	-0.84%
CNS(=O)(=O)Cc1ccc2[nH]cc(CCN(C)C)c2c1.O=C(O)CCC(=O)O [SUMATRIPTAN SUCCINATE]	12.49%	0.9%
CCC(COC(=O)c1cc(OC)c(OC)c(OC)c1)(c1ccccc1)N(C)C.O=C(O)/C=C\C(=O)O (stereo not given)	4.02%	7.24%
CN1CCN2c3ncccc3Cc3ccccc3C2C1 (stereo not given) [MIRTAZAPINE]	-16.68%	-1.97%
C[C@H](CCC(=O)O)[C@H]1CC[C@H]2[C@@H]3C(=O)C[C@@H]4CC(=O)CC[C@]4(C)[C@H]3CC(=O)[C@]12C [DEHYDROCHOLIC ACID]	8.43%	9.29%
O=C1CN=C(c2ccccc2)c2cc([N+](=O)[O-])ccc2N1 [NITRAZEPAM]	7.65%	5.89%
CN(C)C(=O)C(CCN1CCC(O)(c2ccc(Cl)cc2)CC1)(c1ccccc1)c1ccccc1.Cl [LOPERAMIDE HYDROCHLORIDE]	6.46%	2.77%
CC(COc1ccccc1)N(CCCl)Cc1ccccc1.Cl (stereo not given) [PHENOXYBENZAMINE HYDROCHLORIDE]	12.58%	3.59%
COc1cc(N)c(Cl)cc1C(=O)NC1CN2CCC1CC2.Cl.O (stereo not given) [ZACOPRIDE HYDROCHLORIDE]	-3.02%	7.58%
C[C@]12CC(C=O)=C(O)C[C@@H]1CC[C@@H]1[C@@H]2CC[C@@]2(C)[C@H]1CC[C@]2(C)O	4.66%	7.86%

SMILES	Inhibition (Staphylococcus aureus)	Inhibition (Escherichia coli)
CC(=O)OC1C([N+]2(C)CCCCC2)C[C@H]2C3CC[C@H]4C[C@H](OC(C)=O)C([N+]5(C)CCCCC5)CC4(C)[C@H]3CCC12C.[Br-].[Br-] (stereo not given in full)	8.65%	6.22%
O=C1Nc2ccc(Cl)cc2C(c2ccccc2Cl)=NC1O (stereo not given) [LORAZEPAM]	-3.94%	2.56%
Cl.Cl.OCCN1CCN(CCCN2c3ccccc3Sc3ccc(C(F)(F)F)cc32)CC1 [FLUPHENAZINE HYDROCHLORIDE]	12.42%	-6.08%
COc1cc(-c2ccc(=O)[nH]n2)ccc1OC(F)F [ZARDAVERINE]	7.7%	-1.99%
c1ccc2c(c1)Nc1ccccc1S2 [PHENOTHIAZINE]	-22.92%	9.21%
Cc1ncc2n1-c1ccc(Cl)cc1C(c1ccccc1F)=NC2.Cl [MIDAZOLAM HYDROCHLORIDE]	-27.39%	7.58%
Br.COc1ccc2c3c1O[C@H]1C[C@@H](O)C=C[C@@]31CCN(C)C2 [GALANTAMINE HYDROBROMIDE]	13.66%	3.62%
Br.Br.CN1CC[C@]2(c3cccc(O)c3)Cc3nc4ccccc4cc3C[C@H]2C1.O	5.38%	1.66%
CCOC(=O)C1(c2ccccc2)CCN(CCC(C#N)(c2ccccc2)c2ccccc2)CC1.Cl [DIPHENOXYLATE HYDROCHLORIDE]	14.18%	-7.43%
c1cncc([C@@H]2CCCN2)c1 [NORNICOTINE]	12.8%	-3.23%
Nc1nc(F)nc2c1ncn2[C@@H]1O[C@H](CO)[C@@H](O)[C@@H]1O [FLUDARABINE]	11.26%	42.2%
CC(NC(C)(C)C)C(=O)c1cccc(Cl)c1.Cl (stereo not given) [BUPROPION HYDROCHLORIDE]	-23.91%	5.32%
COc1cc(CNC(=O)CCCC/C=C\C(C)C)ccc1O [ZUCAPSAICIN]	14.17%	0%
C[C@]12CC[C@H]3[C@@H](CCC4=CC(=O)CC[C@@]43C)[C@@H]1CC[C@@H]2O [TESTOSTERONE]	-3.69%	-8.96%
CNCC(O)c1ccc(O)cc1 (stereo not given) [OXEDRINE]	-16.09%	6.6%
CCOC(=O)c1cncn1[C@H](C)c1ccccc1 [ETOMIDATE]	11.17%	2.26%
Cc1ccc(-c2nc3ccc(C)cn3c2CC(=O)N(C)C)cc1.Cc1ccc(-c2nc3ccc(C)cn3c2CC(=O)N(C)C)cc1.O=C(O)C(O)C(O)C(=O)O [ZOLPIDEM TARTRATE]	4.54%	-2.63%
Cl.O=C1c2cccc3c2[C@H](CCC3)CN1[C@@H]1CN2CCC1CC2 [PALONOSETRON HYDROCHLORIDE]	8.38%	4.34%
Cn1c(=O)c2nc[nH]c2n(C)c1=O.O [THEOPHYLLINE]	-24.23%	7.82%
C=C1C[C@@H]2[C@H](CC[C@]3(C)C(=O)CC[C@@H]23)[C@@]2(C)C=CC(=O)C=C12 [EXEMESTANE]	13.66%	-6.95%
